Bim-Mcl-1: inhibitors of Bim-Mcl-1 interaction, human | Q07820 | Bead-based flow cytometry, Bim peptide-Mcl-1 binding | inhibition, % at 10 µM | 0.1% of 190,000 active | AID 1009; in the data active = inhibition above about 40%;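 also: 0% = no compound tracer wells and 100% = peptide blocker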
Mcl1 Bid PPI: Mcl-1/Bid interaction inhibition; Q07820; inhibition, % at 21.7 µM; 0.97% of 220,000 active; TR-FRET Mcl-1/Bid-Dy647 peptide binding, 1536-well;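 active = compounds that cut the binding signal by more than half at the single screening dose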;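 also: His-tagged Mcl-1 with europium anti-His antibody binding Bid BH3 peptide; 0% = Mcl-1 plus peptide wells and 100% = peptide-only wells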
NCF1 inh: blocks human p47phox regulatory protein of NADPH oxidases; P14598; p47phox/p22phox peptide binding, fluorescence polarization, 2 h; inhibition, % at 24.7 µM; 0.53% of 220,000 active;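 also: 0% = p47phox with labelled peptide and 100% = labelled peptide alone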
14-3-3 Bad PPI: disrupts binding of bovine 14-3-3 zeta to phospho-Bad peptide; TR-FRET 14-3-3zeta/Dy647-pBad peptide displacement, 1 h; P63103; 0.71% of 220,000 active; inhibition, % at 21.7 µM;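 active = inhibition above about 70%, limit read from the data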;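 also: 0% = full 14-3-3 plus peptide FRET controls and 100% = background without 14-3-3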
Target sequence (P63103 whole entry, looked up): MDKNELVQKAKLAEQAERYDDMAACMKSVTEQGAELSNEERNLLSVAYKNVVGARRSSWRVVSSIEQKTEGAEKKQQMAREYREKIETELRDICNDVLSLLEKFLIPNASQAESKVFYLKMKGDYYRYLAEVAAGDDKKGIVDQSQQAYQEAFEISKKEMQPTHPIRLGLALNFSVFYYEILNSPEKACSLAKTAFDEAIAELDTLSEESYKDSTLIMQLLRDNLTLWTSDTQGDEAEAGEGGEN
Mcl1-Noxa inh: Mcl-1/Noxa interaction inhibition. inhibition, % at 21.7 µM. TR-FRET Mcl-1/Noxa peptide binding, 2 h. 1.5% of 220,000 active;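 active = compounds that cut the protein-peptide binding signal by more than 50% relative to plate controls in a single-dose test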;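 also: His-tagged Mcl-1 with rhodamine Noxa BH3 peptide and terbium anti-His antibody; 0% = Mcl-1 plus Noxa peptide wells and 100% = peptide-only wells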
eIF4E 4G PPI: eIF4E/eIF4G interaction inhibition in translation initiation; P63073+Q04637; TR-FRET eIF4E-eIF4GI(517-606) binding, 2 h; inhibition, % at 21.7 µM; 0.37% of 220,000 active;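 also: 0% = full FRET control wells and 100% = background wells lacking eIF4GI fragment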
Active calls of the source: *; [ ] = dose if it differs, or a comment. Most compounds without a hit are left out; they make up all but 3.4% or so of the library.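 The calls were made as follows, unless noted: active = inhibition above about 30% (limit read from the data); inactive = the rest.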

Screening O=[N+]([O-])c1cc(CN2CCN(c3ccccc3)CC2)c(O)c2ncccc12 returned Bim-Mcl-1 1, Mcl1 Bid PPI -49, NCF1 inh 9, 14-3-3 Bad PPI -8, Mcl1-Noxa inh 5 and eIF4E 4G PPI -5.
Screening O=C1NC(=S)N/C1=C/c1cccn1-c1ccc([N+](=O)[O-])cc1 returned Bim-Mcl-1 -4, Mcl1 Bid PPI -42, NCF1 inh -31, 14-3-3 Bad PPI 2, Mcl1-Noxa inh 80* and eIF4E 4G PPI 23.
Nc1cc(Cl)ccc1N1C(=O)CCC1=O was read as Mcl1 Bid PPI -11, NCF1 inh 31*, 14-3-3 Bad PPI -2, Mcl1-Noxa inh -10 and eIF4E 4G PPI 6.
`O=C(NCc1ccco1)c1ccc2c(=O)n(Cc3ccco3)c(SCC(=O)N3CCCC3)nc2c1` gave Bim-Mcl-1 -2, Mcl1 Bid PPI 0, NCF1 inh -26, 14-3-3 Bad PPI -3, Mcl1-Noxa inh 54* and eIF4E 4G PPI 5.
`O=C(COC(=O)c1ccc(F)cc1F)NC1CC1` gave Bim-Mcl-1 -1, Mcl1 Bid PPI -8, NCF1 inh -4, 14-3-3 Bad PPI -4, Mcl1-Noxa inh 15 and eIF4E 4G PPI 1.
`O=C(O)/C=C/C(=O)NC1CCCCCCCCCCC1` gave Mcl1 Bid PPI 2, NCF1 inh 7, 14-3-3 Bad PPI 2, Mcl1-Noxa inh 7 and eIF4E 4G PPI -1.
For O=C(N/N=C/c1ccccc1O)c1cc(=O)[nH]c2ccccc12 the results were Bim-Mcl-1 -2, Mcl1 Bid PPI -35, NCF1 inh 0, 14-3-3 Bad PPI -30, Mcl1-Noxa inh -1 and eIF4E 4G PPI 40*[fluorescence artefact?].
CCc1ccc(NC(=S)NC2CC3CCC(C2)N3Cc2ccco2)cc1 (stereo not given) was read as Bim-Mcl-1 -5, Mcl1 Bid PPI 96*, NCF1 inh -2, 14-3-3 Bad PPI -3, Mcl1-Noxa inh 4 and eIF4E 4G PPI -7.
O=c1ccc2cc3c4c(c2o1)CCCN4CCC3 was read as Bim-Mcl-1 5, Mcl1 Bid PPI -15, NCF1 inh -11, 14-3-3 Bad PPI 8, Mcl1-Noxa inh 10 and eIF4E 4G PPI 9.
For CC(C)(C)C1CCC(OCC(O)CN2CCN(c3ccccc3)CC2)CC1 (stereo not given) the results were Bim-Mcl-1 -3, Mcl1 Bid PPI -15, NCF1 inh -1, 14-3-3 Bad PPI 75*, Mcl1-Noxa inh 7 and eIF4E 4G PPI 3.
For CCOc1ccc(CNC(=S)N/N=C/c2cccnc2)cc1 the results were Bim-Mcl-1 -3, Mcl1 Bid PPI -31, NCF1 inh -12, 14-3-3 Bad PPI -15, Mcl1-Noxa inh 14 and eIF4E 4G PPI -3.
For COc1ccc(N2C(=O)C(CC(=O)Nc3ccc(F)cc3)N(CCc3ccc(OC)c(OC)c3)C2=O)cc1 (stereo not given) the results were Bim-Mcl-1 0, Mcl1 Bid PPI -20, NCF1 inh -8, 14-3-3 Bad PPI -6, Mcl1-Noxa inh 2 and eIF4E 4G PPI 3.
Screening CN1C(=O)/C(=C2\SC(=S)N(CCCCCC(=O)O)C2=O)c2ccccc21 returned Mcl1 Bid PPI 96*, NCF1 inh 15, 14-3-3 Bad PPI 62, Mcl1-Noxa inh 113* and eIF4E 4G PPI 26.
For O=C(Nc1cc([N+](=O)[O-])ccc1F)c1cccs1 the results were Bim-Mcl-1 -5, Mcl1 Bid PPI -38, NCF1 inh 75*, 14-3-3 Bad PPI -11, Mcl1-Noxa inh -16 and eIF4E 4G PPI 12.
CCN1C(=O)c2cccc3c(NC(=O)c4ccccc4)ccc1c23 was read as Bim-Mcl-1 5, Mcl1 Bid PPI -15, NCF1 inh 12, 14-3-3 Bad PPI -4, Mcl1-Noxa inh 0 and eIF4E 4G PPI -1.
CC1CCN(CCOc2ccccc2-c2ccccc2)CC1 was read as Bim-Mcl-1 0, Mcl1 Bid PPI 28, NCF1 inh -5, 14-3-3 Bad PPI 46, Mcl1-Noxa inh 19 and eIF4E 4G PPI 2.
CCCCCCCCCC(=O)Nc1cccnc1 was read as Bim-Mcl-1 -1, Mcl1 Bid PPI -22, NCF1 inh 0, 14-3-3 Bad PPI -9, Mcl1-Noxa inh 11 and eIF4E 4G PPI -1.
CC(=O)NC1(C(F)(F)F)C(=O)Nc2c1c(=O)[nH]c(=O)n2CCc1ccccc1 (stereo not given) was read as Mcl1 Bid PPI -6, NCF1 inh 2, 14-3-3 Bad PPI -2, Mcl1-Noxa inh 17 and eIF4E 4G PPI -2.

Compound activity deposited in PubChem by several laboratories.
